# Experimental data from the supplement of paper PMC9794691.
# ± gives the standard deviation of the averaged measurements.
# System: PC9
# Experiment: area under confluence curve of osimertinib + compound combination regimen (DTP regrowth); compare to osimertinib-only DTP control AUC of the same experiment (AUC (confluence x time, arbitrary))
# Method: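 compare to osimertinib-only DTP control AUC of the same experiment; Long-term drug-tolerant persister (DTP) screen in EGFR-mutant NSCLC cell lines in 48-well plates. The test compound was given at one fixed dose with osimertinib, either upfront (from day 0 to the DTP stage at 10-21 days, then drug-free medium) or sequentially (osimertinib alone to the DTP stage, then the test compound). IncuCyte confluence was tracked until osimertinib-only controls regrew, and AUC was computed in Prism. AUC scale depends on experiment duration, so each row carries the same-experiment osimertinib-only DTP and DMSO control AUCs; combination activity = control minus combo AUC. Osimertinib dose not stated.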
structure (smiles),measurement,setting,value
Cc1nc(-c2nc(-c3ccc(OC(F)(F)F)cc3)no2)nn1Cc1cccc(N2CCC(S(C)(=O)=O)CC2)c1 + C=CC(=O)Nc1cc(Nc2nccc(-c3cn(C)c4ccccc34)n2)c(OC)cc1N(C)CCN(C)C [osimertinib],area under confluence curve,"test compound dose 10 nM, dosing schedule: sequential, osimertinib-only DTP control AUC in same experiment: 11178, DMSO control AUC in same experiment: 18385",9950
same,area under confluence curve,"test compound dose 10 nM, dosing schedule: sequential, osimertinib-only DTP control AUC in same experiment: 12231, DMSO control AUC in same experiment: 19076",3870
same,area under confluence curve,"test compound dose 10 nM, dosing schedule: upfront, osimertinib-only DTP control AUC in same experiment: 16535, DMSO control AUC in same experiment: 19076",12500
same,area under confluence curve,"test compound dose 10 nM, dosing schedule: upfront, osimertinib-only DTP control AUC in same experiment: 16887, DMSO control AUC in same experiment: 18385",15300
Cc1nc(Nc2ncc(C(=O)Nc3c(C)cccc3Cl)s2)cc(N2CCN(CCO)CC2)n1 [Dasatinib] + C=CC(=O)Nc1cc(Nc2nccc(-c3cn(C)c4ccccc34)n2)c(OC)cc1N(C)CCN(C)C [osimertinib],area under confluence curve,"test compound dose 30 nM, dosing schedule: sequential, osimertinib-only DTP control AUC in same experiment: 10175, DMSO control AUC in same experiment: 27958",2120
same,area under confluence curve,"test compound dose 30 nM, dosing schedule: sequential, osimertinib-only DTP control AUC in same experiment: 12589, DMSO control AUC in same experiment: 28243",1440
same,area under confluence curve,"test compound dose 30 nM, dosing schedule: upfront, osimertinib-only DTP control AUC in same experiment: 16088, DMSO control AUC in same experiment: 28243",1770
same,area under confluence curve,"test compound dose 30 nM, dosing schedule: upfront, osimertinib-only DTP control AUC in same experiment: 16134, DMSO control AUC in same experiment: 27958",2420
C[C@@]1(C(=O)Nc2ccc(F)nc2)CCCN1c1nc(Nc2cc(C3CC3)n[nH]2)c2cccn2n1 + C=CC(=O)Nc1cc(Nc2nccc(-c3cn(C)c4ccccc34)n2)c(OC)cc1N(C)CCN(C)C [osimertinib],area under confluence curve,"test compound dose 100 nM, dosing schedule: sequential, osimertinib-only DTP control AUC in same experiment: 1963, DMSO control AUC in same experiment: 30580",219 ± 17
same,area under confluence curve,"test compound dose 100 nM, dosing schedule: sequential, osimertinib-only DTP control AUC in same experiment: 12502, DMSO control AUC in same experiment: 49143",7400
same,area under confluence curve,"test compound dose 100 nM, dosing schedule: sequential, osimertinib-only DTP control AUC in same experiment: 14708, DMSO control AUC in same experiment: 21341",3460
same,area under confluence curve,"test compound dose 100 nM, dosing schedule: upfront, osimertinib-only DTP control AUC in same experiment: 8618, DMSO control AUC in same experiment: 30580",4520 ± 430
same,area under confluence curve,"test compound dose 100 nM, dosing schedule: upfront, osimertinib-only DTP control AUC in same experiment: 21313, DMSO control AUC in same experiment: 21341",7730
same,area under confluence curve,"test compound dose 100 nM, dosing schedule: upfront, osimertinib-only DTP control AUC in same experiment: 28310, DMSO control AUC in same experiment: 49143",13100
COC(=O)c1ccc([C@H]2c3[nH]c4ccccc4c3C[C@H](C(=O)OC)N2C(=O)CCl)cc1 + C=CC(=O)Nc1cc(Nc2nccc(-c3cn(C)c4ccccc34)n2)c(OC)cc1N(C)CCN(C)C [osimertinib],area under confluence curve,"test compound dose 100 nM, dosing schedule: sequential, osimertinib-only DTP control AUC in same experiment: 8716, DMSO control AUC in same experiment: 45737",655
same,area under confluence curve,"test compound dose 100 nM, dosing schedule: sequential, osimertinib-only DTP control AUC in same experiment: 10175, DMSO control AUC in same experiment: 27958",1250
same,area under confluence curve,"test compound dose 100 nM, dosing schedule: sequential, osimertinib-only DTP control AUC in same experiment: 14030, DMSO control AUC in same experiment: 30326",1840
same,area under confluence curve,"test compound dose 100 nM, dosing schedule: upfront, osimertinib-only DTP control AUC in same experiment: 11096, DMSO control AUC in same experiment: 45737",12700
same,area under confluence curve,"test compound dose 100 nM, dosing schedule: upfront, osimertinib-only DTP control AUC in same experiment: 16134, DMSO control AUC in same experiment: 27958",13900
same,area under confluence curve,"test compound dose 100 nM, dosing schedule: upfront, osimertinib-only DTP control AUC in same experiment: 20885, DMSO control AUC in same experiment: 30326",13600
CCN1CCN(Cc2ccc(Nc3ncc(F)c(-c4cc(F)c5nc(C)n(C(C)C)c5c4)n3)nc2)CC1 [Abemaciclib] + C=CC(=O)Nc1cc(Nc2nccc(-c3cn(C)c4ccccc34)n2)c(OC)cc1N(C)CCN(C)C [osimertinib],area under confluence curve,"test compound dose 100 nM, dosing schedule: sequential, osimertinib-only DTP control AUC in same experiment: 10725, DMSO control AUC in same experiment: 30578",2310
same,area under confluence curve,"test compound dose 100 nM, dosing schedule: sequential, osimertinib-only DTP control AUC in same experiment: 15163, DMSO control AUC in same experiment: 28684",7750
same,area under confluence curve,"test compound dose 100 nM, dosing schedule: sequential, osimertinib-only DTP control AUC in same experiment: 23366, DMSO control AUC in same experiment: 88996",7100
same,area under confluence curve,"test compound dose 100 nM, dosing schedule: upfront, osimertinib-only DTP control AUC in same experiment: 10245, DMSO control AUC in same experiment: 30578",6070
same,area under confluence curve,"test compound dose 100 nM, dosing schedule: upfront, osimertinib-only DTP control AUC in same experiment: 21337, DMSO control AUC in same experiment: 28684",15800
same,area under confluence curve,"test compound dose 100 nM, dosing schedule: upfront, osimertinib-only DTP control AUC in same experiment: 29852, DMSO control AUC in same experiment: 88996",6410
COc1nnc2ccc(N3CCC(c4ccc(OCCN5CCN(C)C(=O)[C@H]5C)cc4)CC3)nn12 + C=CC(=O)Nc1cc(Nc2nccc(-c3cn(C)c4ccccc34)n2)c(OC)cc1N(C)CCN(C)C [osimertinib],area under confluence curve,"test compound dose 300 nM, dosing schedule: sequential, osimertinib-only DTP control AUC in same experiment: 3562, DMSO control AUC in same experiment: 31840",2500
same,area under confluence curve,"test compound dose 300 nM, dosing schedule: sequential, osimertinib-only DTP control AUC in same experiment: 10968, DMSO control AUC in same experiment: 21594",7840
same,area under confluence curve,"test compound dose 300 nM, dosing schedule: sequential, osimertinib-only DTP control AUC in same experiment: 12231, DMSO control AUC in same experiment: 19076",5480
same,area under confluence curve,"test compound dose 300 nM, dosing schedule: sequential, osimertinib-only DTP control AUC in same experiment: 12891, DMSO control AUC in same experiment: 44384",2120
same,area under confluence curve,"test compound dose 300 nM, dosing schedule: upfront, osimertinib-only DTP control AUC in same experiment: 16535, DMSO control AUC in same experiment: 19076",15300
same,area under confluence curve,"test compound dose 300 nM, dosing schedule: upfront, osimertinib-only DTP control AUC in same experiment: 16570, DMSO control AUC in same experiment: 44384",19700
same,area under confluence curve,"test compound dose 300 nM, dosing schedule: upfront, osimertinib-only DTP control AUC in same experiment: 17834, DMSO control AUC in same experiment: 21594",15800
same,area under confluence curve,"test compound dose 300 nM, dosing schedule: upfront, osimertinib-only DTP control AUC in same experiment: 19015, DMSO control AUC in same experiment: 31840",27400
COc1ccc(CCc2nc3cc(-c4c(C)noc4C)ccc3n2C[C@H](C)N2CCOCC2)cc1Cl + C=CC(=O)Nc1cc(Nc2nccc(-c3cn(C)c4ccccc34)n2)c(OC)cc1N(C)CCN(C)C [osimertinib],area under confluence curve,"test compound dose 1000 nM, dosing schedule: sequential, osimertinib-only DTP control AUC in same experiment: 4730, DMSO control AUC in same experiment: 72888",6290
same,area under confluence curve,"test compound dose 1000 nM, dosing schedule: sequential, osimertinib-only DTP control AUC in same experiment: 9508, DMSO control AUC in same experiment: 26668",9310
same,area under confluence curve,"test compound dose 1000 nM, dosing schedule: sequential, osimertinib-only DTP control AUC in same experiment: 12065, DMSO control AUC in same experiment: 48219",13500
same,area under confluence curve,"test compound dose 1000 nM, dosing schedule: upfront, osimertinib-only DTP control AUC in same experiment: 8775, DMSO control AUC in same experiment: 72888",20400
same,area under confluence curve,"test compound dose 1000 nM, dosing schedule: upfront, osimertinib-only DTP control AUC in same experiment: 11298, DMSO control AUC in same experiment: 26668",10700
same,area under confluence curve,"test compound dose 1000 nM, dosing schedule: upfront, osimertinib-only DTP control AUC in same experiment: 22645, DMSO control AUC in same experiment: 48219",37300
